Test results: PubChem BioAssay (NCI)
Several values for one entry are separate records, joined by “and”; a condition that tells them apart may be missing. Equal values may be shown once. This is part of a sample that, as a whole, favours compounds with a hit. Of some 83,000 tested, about 20% had one in any assay.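 Activity criterion: percent growth below 10, measured after cells in 96-well plates were exposed to a single compound concentration for 48 hours.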 Activity calls are given as the source filed them.

Legend:
Assay in all cases: NCI-60 one-dose screen, 48 h (100 = growth as untreated, 0 = no growth, -100 = all killed)
Conditions in all cases: 10 µM unless noted
[1] = test system: T-47D breast
[2] = test system: BT-549 breast
[3] = test system: MDA-MB-435 melanoma
[4] = test system: SW-620 colon
[5] = test system: MCF7 breast
[6] = test system: HCT-116 colon
[7] = test system: HCC-2998 colon
[8] = test system: KM12 colon

Measured: growth

C=C(c1ccc(C(=O)O)cc1)c1cc2c(cc1C)C(C)(C)CCC2(C)C
inactive: [1] 93.8% and 75.7% | [2] 55.4% | [3] 95.9% and 84% | [4] 113% and 97.6% | [5] 75.9% and 63.6% | [6] 71.3% and 50% | [7] 78.6% and 76.1% | [8] 59.2% and 36.3%

N#Cc1ccccc1-c1ccc(Cn2c(-c3cscn3)nc3c(Cl)cccc32)cc1
inactive: [1] 56.3% | [2] 76.1% | [3] 90.1% | [4] 87.6% | [5] 64.2% | [6] 51.2% | [7] 93% | [8] 77.1%

Cc1c(C(C)(C)O)cn2ncnc(Oc3ccc(NC(=O)Nc4ccc(Cl)c(C(F)(F)F)c4)cc3)c12
inactive: [1] 21.8% | [2] 58% | [3] 37.4% | [4] 62% | [5] 25.2% | [6] 28.6% | [7] 85.7% | [8] 24.8%

O=S(=O)(Nc1ccc(F)cc1)c1ccc(-c2cnc(C3CC3)o2)cc1
active: [3] -10.3%
inactive: [1] 32.6% | [2] 52.8% | [4] 20.6% | [5] 16.3% | [6] 18.8% | [7] 56.4% | [8] 21.2%

O=C(N=Nc1c(O)[nH]c2ccccc12)Nc1ccc(Br)cc1
inactive: [1] 91.6% | [2] 89% | [3] 90.4% | [4] 91.6% | [5] 79.1% | [6] 88.6% | [7] 104% | [8] 92.4%

CCCCC(NC(=O)CN1C(=O)/C(=C/C(C)=C/c2ccccc2)SC1=S)C(=O)O (stereo not given)
inactive: [1] 105% | [2] 112% | [3] 104% | [4] 94.6% | [5] 93.3% | [6] 98.5% | [7] 110% | [8] 102%

CCOC(=O)C(=Cc1ccc(C#N)cc1)C(=O)OCC
active: [1] 9.64% | [3] 8.84% | [4] 0.79% | [6] -13.1%
inactive: [2] 47.3% | [5] 12.3% | [7] 78.7% | [8] 29.8%

Cc1cccc(Cc2cnc(NC(=O)CCCOc3ccc(Cl)cc3)s2)c1
active: [3] -53.2%
inactive: [1] 33.5% | [2] 61.5% | [4] 25% | [5] 20% | [6] 16.4% | [7] 48.9% | [8] 21.8%

CCOc1ccccc1NC(=O)c1cc2ccccc2cc1O
inactive: [1] 51.7% | [2] 85% | [3] 49.4% | [4] 64.7% | [5] 70.3% | [6] 31.9% | [7] 76.3% | [8] 33.6%

Cc1ccc(C(=O)Nc2ccc(CN3CCN(C)CC3)c(C(F)(F)F)c2)cc1C#Cc1cnc(N)cc1C#N
active: [1] -4.9% | [3] -90.7% | [4] -81.2% | [5] -75.5% | [6] -87% | [7] -77.3% | [8] -69.8%
inactive: [2] 13.9%

O=C1C(c2c[nH]c3ccccc23)=C(c2coc3cc(Br)ccc23)C(=O)N1O
inactive: [1] 77.5% | [2] 103% | [3] 103% | [4] 102% | [5] 80.6% | [6] 96.7% | [7] 100% | [8] 97.9%

Nc1ccc(/C=N/Nc2ccnc3c(N)cccc23)c2cccnc12
inactive: [7] 41.5%
active: [1] -39.5% | [2] -37.2% | [3] -84.1% | [4] -28.3% | [5] -47.1% | [6] -93.1% | [8] 0.438%

O=C1/C(=C/c2ccc(F)c(F)c2)CN(C(=O)C(Cl)Cl)C/C1=C\c1ccc(F)c(F)c1
active: [1] -46.2% | [2] -98% | [3] -94.8% | [4] -67.6% | [5] -55.2% | [6] -98.9% | [7] -83.4% | [8] -89.2%

Clc1ccc2c(NCCN3CCN(c4ccnc(N5CCCC5)n4)CC3)ccnc2c1
active: [1] 2.2% | [6] 4.45% | [7] 0.613%
inactive: [2] 75.8% | [3] 15.2% | [4] 12.9% | [5] 12.3% | [8] 54.3%

Nc1nc(Nc2ccc(F)cc2)nn1C(=O)c1cc(Cl)ccc1Cl
inactive: [1] 84.9% | [2] 80% | [3] 88.8% | [4] 71.4% | [5] 48.8% | [6] 58.6% | [7] 86.3% | [8] 51.4%

O=Nc1c(O)ccc2ccccc12
-83.9% (active) and 116% (inactive): [3]
6.49% (active) and 81% (inactive): [6]
inactive: [1] 15.5% and 76.1% | [2] 94.5% and 90.8% | [4] 27.5% and 83.9% | [5] 67.8% and 78.1% | [7] 110% and 97.4% | [8] 66.8% and 109%

Cc1ccccc1SSc1ccccc1C
inactive: [1] 101% | [2] 83.9% | [3] 110% | [4] 55% | [5] 56.1% | [6] 55% | [7] 128% | [8] 96.9%

Nn1c(-c2ccc(Cl)cc2)nc2c(-c3ccc(Cl)cc3)nc3ccc(Cl)cc3c2c1=O
inactive: [2] 45.1% | [3] 37.4% | [5] 21.7% | [7] 372% | [8] 36.9%
active: [1] 9.59% | [4] -66.1% | [6] -100%

COc1ccc(CCNC(=O)COc2cc3c(Nc4ccc(F)c(Cl)c4)ncnc3cc2OC)cc1OC
inactive: [1] 70% | [2] 99.5% | [3] 97.2% | [4] 101% | [5] 91.9% | [6] 107% | [7] 101% | [8] 96.9%

O=C1/C(=C/c2ccccc2[N+](=O)[O-])Cc2ccccc21
9.87% (active) and 13% (inactive): [5]
1.93% (active) and 64% (inactive): [1]
active: [4] -56.2% and -45.4% | [6] -76.6% and -25.5%
inactive: [2] 19.4% and 27.3% | [3] 28.4% and 36.3% | [7] 85% and 106% | [8] 52% and 32.2%

COC1/C=C/OC2(C)Oc3c(C)c(O)c4c(O)c(c(C=NOC(c5ccccc5)c5ccccc5)c(O)c4c3C2=O)NC(=O)/C(C)=C/C=C/C(C)C(O)C(C)C(O)C(C)C(OC(C)=O)C1C (stereo not given)
active: [1] -82.7% | [7] -38.8% | [8] 5.8%
inactive: [2] 32.7% | [3] 11.5% | [4] 18.3% | [5] 10.9% | [6] 10.9%

C=CCOc1ccc(/C=C2\SC(=S)N(CCc3ccc(O)cc3)C2=O)cc1
inactive: [1] 82.8% | [2] 93.6% | [3] 77.5% | [4] 88.9% | [5] 86.5% | [6] 99.6% | [7] 114% | [8] 91.5%

CCOC(=O)c1cnn(-c2ccc(S(N)(=O)=O)cc2)c1N
inactive: [1] 103% | [2] 96% | [3] 109% | [4] 110% | [5] 95.2% | [6] 94.4% | [7] 115% | [8] 122%

O=C(NCCCN1CCCCC1)c1ccc(-c2nc3ccc4[nH]ncc4c3c3c2CCCC3)cc1
inactive: [1] 86.9% | [2] 31.4% | [3] 26.7% | [4] 24.5% | [5] 31.8% | [6] 16.8% | [7] 76% | [8] 20.6%

N=C(N)SCc1c2ccccc2c(CSC(=N)N)c2ccccc12
inactive: [1] 71.5% | [2] 102% | [3] 74% | [4] 43.1% | [5] 38.3% | [6] 40.4% | [7] 79.5% | [8] 59.7%

O=C1C(Nc2ccc(Cl)cc2)=C(I)C(=O)c2ncccc21
active: [1] -34.2% | [3] -80.5% | [4] -27% | [5] -34.3% | [6] -57.3%
inactive: [2] 53.3% | [7] 79.5% | [8] 39.8%

CCNC(=O)Oc1ccc(/C(=C(/C)Cc2ccc(OC)cc2)c2ccc(OCCN(CC)CC)cc2)cc1
inactive: [1] 27.4% | [2] 80.5% | [3] 40.5% | [4] 45.2% | [5] 18.3% | [6] 30.9% | [7] 59.7% | [8] 62.2%

O=C(NNc1ccccc1)C1CCCN1 (stereo not given)
inactive: [1] 55.6% | [2] 104% | [3] 37.1% | [4] 68.2% | [5] 76.4% | [6] 78.8% | [7] 82.2% | [8] 31.9%

Cc1nc2sc(C(=O)Nc3cccc4ncccc34)c(N)c2cc1C(C)O (stereo not given)
active: [3] -8.44%
inactive: [1] 76.2% | [2] 79% | [4] 59.2% | [5] 38.4% | [6] 70.1% | [7] 76.5% | [8] 59.2%

N#CSc1c[nH]c2ccc(/C=C/C(=O)/C=C(/C=C/c3ccc4[nH]cc(SC#N)c4c3)OB(F)F)cc12
inactive: [7] 31.9% | [8] 19.6%
active: [1] -7.65% | [2] -10.2% | [3] -77.4% | [4] 2.13% | [5] 7.23% | [6] -49.5%

C/C=C(\C)C(=O)N[C@H]1CC[C@]2(C)C3CC[C@@]4(C)C(CC[C@@H]4C(C)N(C)C)C3CCC2[C@H]1OC(C)=O (stereo not given in full)
active: [1] -43.5% | [2] -11% | [3] -56.8% | [4] -93% | [5] -27% | [6] -83.3% | [7] -85.4% | [8] -48.1%

Nc1c(C(=O)Nc2ccncc2)sc2nc3c(cc12)CCCCCCCC3
active: [1] -71.2% | [2] -60.8% | [3] -89.9% | [4] -69.2% | [5] -83.4% | [6] -76.3% | [7] -54.3% | [8] -80.4%

CCOC(=O)N(O)c1ccc(/C=C/c2ccccc2)cc1
8.37% (active) and 10.4% (inactive): [5]
inactive: [2] 78.1% and 69.9% | [3] 84.6% and 84.1% | [4] 60.2% and 46.6% | [6] 11.2% and 17.6% | [7] 59.3% and 66.4% | [8] 78.5% and 64.9%
11.2% (inactive) and 5.56% (active): [1]

CC[C@]1(O)CC2CN(CCc3c([nH]c4ccccc34)C(C(=O)OC)(c3cc4c(cc3OC)N(C=O)[C@H]3[C@@](O)(C(=O)OC)[C@H](OC(C)=O)[C@]5(CC)[C@@H]6C[C@@H]6CN6CC[C@]43[C@@H]65)C2)C1 (stereo not given in full)
inactive: [1] 72.1% | [4] 23.1% | [5] 12.1% | [7] 12.2%
active: [2] -2.67% | [3] -53.2% | [6] -17.5% | [8] -17.5%

COC(=O)/C=C1/SC(N2N=C(c3cccs3)CC2c2ccc(F)cc2)=NC1=O (stereo not given)
inactive: [1] 38.9% | [2] 66.1% | [3] 43.2% | [5] 10.1% | [7] 33.7% | [8] 30.5%
active: [4] 3.45% | [6] -15.3%
